APP 5UTR inh: inhibitors of APP translation via 5'UTR reporter, primary screen, APP 5'UTR luciferase, SH-SY5Y cells; AID 1285, 2008; SH-SY5Y APP 5'UTR-luciferase reporter, luminescence; 190,000 tested, 0.82% active; inhibition, % at 2 µM;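 active means inhibition above a set limit, derived from the sample mean plus 3 SD, cut at about 45% in these data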
KLF5 inhibitor: KLF5 expression inhibitors, primary screen, DLD-1 cells, luminescence | DLD-1 KLF5 promoter-luciferase reporter | AID 1700, 2009 | inhibition, % at 5 µM | 290,000 tested, 0.23% active;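 active means inhibition above a per-plate limit of that plate's mean compound inhibition plus 3 SD, cut at about 60% in these data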;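 further: 0% = DMSO wells and 100% = LY294002 at 200 µM; higher means less KLF5 promoter-driven luciferase light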
IEC-6 cytotox: cytotoxicity in IEC-6 intestinal epithelial cells, primary screen, cytotoxicity control for KLF5 inhibitor project, cell-based, luminescence. inhibition, % at 5 µM. 290,000 tested, 0.78% active. IEC-6 cytotoxicity, luminescence viability; in the data active means inhibition above about 22%;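 further: 0% = plate median of test compound wells and 100% = cytotoxic reference compound wells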
Ba/F3 V617F tox: reduced viability of JAK2V617F-dependent Ba/F3 cells, primary screen, JAK2V617F inhibitor project, cell-based, Ba/F3 EpoR-JAK2V617F, luminescence | 220,000 tested, 1.1% active | inhibition, % at 5.6 µM | ATP luminescence;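 active means inhibition above the campaign mean plus 3 SD over all tested compounds, cut at about 24% in these data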;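 further: cytokine-independent growth of Ba/F3 cells driven by EpoR plus mutant JAK2; 0% = DMSO-treated cells and 100% = JAK inhibitor I control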
BaF3 tox: parental Ba/F3 cell viability inhibition, counter-screen for JAK2V617F inhibitor project, murine pro-B, CellTiter-Glo luminescence; CellTiter-Glo ATP luminescence; inhibition, % at 5.6 µM; 220,000 tested, 1.1% active; AID 1486, 2009;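 active means inhibition above a per-campaign cutoff, the mean inhibition of all tested compounds plus 3 SD, cut at about 27% in these data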;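 further: 0% = DMSO wells and 100% = JAK Inhibitor I control wells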
* marks the source's active call; other numbers are inactive results; / = not tested or not shown. Most compounds without a hit are left out; they make up all but 1.9% or so of the library.

SMILES | APP 5UTR inh | KLF5 inhibitor | IEC-6 cytotox | Ba/F3 V617F tox | BaF3 tox
Cc1ccc(N2CC(C(=O)Nc3ccccc3N3CCCC3)CC2=O)cc1 (stereo not given) | / | -18.2 | -3.6 | / | /
CCOC(=O)c1c(NC(=O)CSc2ncccn2)sc2c1CCN(Cc1ccccc1)C2 | 9.0 | 18.1 | 4.1 | 4.9 | 39.4*
CCN1CCN(C(=O)c2ccc(N3CC4CC(C3)c3cccc(=O)n3C4)c(NC(=O)c3cc(OC)cc(OC)c3)c2)CC1 (stereo not given) | / | -11.1 | -7.8 | / | /
CC(=O)Nc1ccc(C(=O)N/C(=C/c2ccccc2)C(=O)Nc2cccc(C(=O)O)c2)cc1 | 0.1 | -4.3 | 8.7 | -2.8 | -2.2
CC(C)(C)c1ccc(Cn2cnc(-c3ccc([N+](=O)[O-])cc3)c2)cc1 | -60.5 | -9.2 | -2.0 | -3.0 | 38.6*
COC(=O)C1CCCN1C(=O)C12CC3CC(CC(C3)C1)C2 (stereo not given) | / | -6.4 | 3.3 | / | /
N#Cc1c(Cl)nsc1NC(=O)c1ccccc1 | 1.9 | 6.9 | 12.9 | 29.0* | 39.5*
C=CCN1C(=Nc2cccnc2)SCC1(O)c1ccc(C)cc1 (stereo not given) | 4.1 | -60.2 | -0.5 | 10.5 | 33.4*
C=CCOc1ccccc1CNc1cccc(F)c1 | 56.9* | -21.1 | -0.9 | 0.0 | 4.0
CCOc1ccc(Cn2c(=O)oc3ccccc32)cc1 | / | -52.8 | -8.0 | / | /
CCN(CC(=O)Nc1ccc(NC(C)=O)cc1)C(=O)Cc1ccc(Cl)c(Cl)c1 | / | -0.9 | 3.9 | / | /
Cc1ccc(NC(=O)c2ccc(COc3ccc4c(c3)CCC4)cc2)c(C)c1 | 5.7 | -10.4 | 7.0 | -4.0 | 5.0
COc1cc(NS(=O)(=O)c2ccc(C)cc2C)cc(OC)c1OC | 7.2 | -15.7 | 2.2 | 15.2 | 32.2*
O=C(c1cc([N+](=O)[O-])ccc1N1CCOCC1)N1CCCCC1 | -7.2 | -11.7 | 7.9 | 4.5 | 11.7
CC(C)c1nnc(NC(=O)c2nc(S(=O)(=O)Cc3ccccc3F)ncc2Cl)s1 | / | -2.0 | 18.2 | / | /
CCn1c(C)[n+](Cc2ccccc2)c2ccc(Cl)cc21 | 15.9 | -4.6 | -2.4 | 27.5* | 33.4*
O=C1C2C3c4ccccc4C(c4ccccc43)C2C(=O)N1c1ccncc1 (stereo not given) | 21.7 | 4.8 | -2.7 | 66.2* | 70.8*
O=C(O)c1cc([N+](=O)[O-])c(N2CCCC2)c([N+](=O)[O-])c1 | -3.5 | -17.6 | -8.1 | -3.0 | -0.2
O=C(NCCN1CCOCC1)NC1(C(F)(F)F)Oc2ccc(Cl)cc2O1 (stereo not given) | 49.5* | -13.9 | -6.7 | 43.8* | 28.6*
CCCOC(=O)c1cc(=O)[nH]c2ccccc12 | -11.1 | 2.1 | 2.8 | 1.6 | 97.4*
CC(C)Cc1ccc(C(C)C(=O)Nc2ccccc2O)cc1 (stereo not given) | / | 4.8 | -1.9 | 10.8 | 37.8*
CCOC(=O)c1cnc2sc3c(n2c1=O)CCCC3 | -25.4 | 6.5 | 12.0 | 71.7* | 63.9*
CCOC(=O)CNC(=O)Cn1cnc2c(nnn2-c2ccc(F)cc2)c1=O | -5.8 | 5.8 | 1.5 | -3.7 | 95.8*
COc1ccc(C(=O)Nc2ccc(Cn3ccnc3)cc2)cc1OC | / | -15.7 | 6.7 | / | /
O=C(CCN1C(=O)/C(=C/c2ccccc2F)SC1=S)NCCCn1ccnc1 | / | -11.3 | 5.7 | / | /
SMILES | APP 5UTR inh | KLF5 inhibitor | IEC-6 cytotox | Ba/F3 V617F tox | BaF3 tox
O=C(NCc1ccco1)c1sc(=S)n2c1[nH]c(=O)c1ccccc12 | -17.9 | -19.3 | 1.4 | 0.9 | 90.5*
O=C1/C(=C/c2cccnc2)CCC/C1=C\c1cccnc1 | 94.9* | -3.1 | 2.8 | -3.0 | -5.9
COc1ccccc1N1CCN(S(=O)(=O)c2ccc(NC(C)=O)cc2)CC1 | / | -15.6 | 4.1 | / | /
Cc1cc(-c2nnc3n2N=C(c2ccccc2Br)CS3)n[nH]1 | / | -21.8 | -4.8 | 10.5 | 19.0
O=C(Nc1ccc2c(c1)CCCN2C(=O)c1cccs1)c1c(F)cccc1Cl | / | -2.9 | -0.6 | / | /
Oc1ccc(Nc2nc3ccccc3nc2Nc2ccc(O)cc2)cc1 | 87.2* | 54.9 | 20.9 | 93.4* | 99.7*
COc1ccc(NC(=O)c2cc(-c3ccccc3OC)on2)cc1 | 74.4* | -5.6 | 8.3 | 3.2 | 6.4
COc1ccc(CCNc2cc(N3CCN(C(=O)c4ccc(C)cc4)CC3)ccc2[N+](=O)[O-])cc1OC | -7.0 | -16.7 | -2.3 | 1.1 | 43.4*
Cc1cc(=O)[nH]c(N/N=C/c2cc(C)n(CC(F)(F)F)c2C)n1 | / | 11.9 | -0.5 | 75.6* | 32.0*
COCC(C)NC(=O)NC1(C(F)(F)F)Oc2ccc(Cl)cc2O1 (stereo not given) | 26.4 | -17.7 | 0.7 | 37.7* | 34.7*
COc1cc(NC(=O)Cn2ncc(Cl)c(Cl)c2=O)c(C)cc1[N+](=O)[O-] | 95.1* | -5.9 | 2.8 | 74.3* | 73.0*
CN(C(=O)c1ccc(=O)n(Cc2ccc(Cl)cc2)c1)c1ccccc1 | -25.6 | -6.8 | 2.2 | 1.8 | 3.2
COC(=O)c1ccc(SCC(=O)NCc2ccccc2)c([N+](=O)[O-])c1 | / | -70.5 | 4.1 | / | /
C=CCSc1nc2ccccc2n1C(=O)/C=C/c1cc(OC)c(OC)c(OC)c1 | 57.6* | 5.4 | 3.7 | 2.3 | 0.9
COc1cc(NC(=O)CN2C(=O)CN(C)C2=O)c(C)cc1[N+](=O)[O-] | -32.4 | -6.5 | 2.5 | -2.2 | -0.4
O=C(OCc1nc2ccccc2s1)C1CCN(S(=O)(=O)c2cccs2)CC1 | -29.4 | -37.0 | -1.1 | 1.5 | 96.2*
COc1ccc(NC(=O)c2cc([N+](=O)[O-])ccc2O)cc1 | 12.4 | 84.4* | 11.2 | 14.7 | 18.1
CC(=O)c1c(N2CCCCC2)nc(=S)n(-c2ccccc2)c1C | 11.4 | -11.8 | -1.4 | 22.7 | 41.5*
Cc1ccc(-c2c[n+](Cc3ccc(Cl)cc3)c3n2CCC3)cc1 | / | 15.3 | 3.0 | 87.1* | 73.3*
COc1cccc(C2CC(=O)Nc3cc4c(cc32)CCC4)c1 (stereo not given) | 56.7* | 42.8 | 46.5* | 37.9* | 45.0*
CC(C)N1CCc2c(sc(NC(=O)c3nc4ccccc4s3)c2C(N)=O)C1 | -6.6 | -3.2 | 8.6 | 3.5 | 4.2
C=CCOC(=O)c1sc(NC(=O)c2ccc(OC)cc2)nc1C | -49.0 | -10.4 | 6.3 | 5.9 | 3.5
CCCC(c1nnnn1CS(=O)(=O)c1ccc(C)cc1)N1CCN(CC)CC1 (stereo not given) | -14.0 | -13.5 | 13.1 | 5.0 | 7.5
CC[n+]1c(/C=C/Nc2ccccc2)oc2ccccc21 | 12.7 | -35.5 | 1.6 | 3.7 | 11.7
COc1ccc2nc(NCc3ccccc3)[nH]c2c1 | -17.5 | -43.4 | 4.8 | 1.1 | 6.0
CCC1CCCCN1S(=O)(=O)c1ccc(NC(=O)c2ccncc2)cc1 (stereo not given) | / | -25.1 | 7.0 | / | /
Cc1onc(-c2ccccc2)c1C(=O)NC(=S)NNC(=O)c1ccccc1O | -7.8 | 21.7 | 1.4 | 101.1* | 83.5*
COc1ccc(OC)c(NC(=O)CSc2nccn2Cc2ccco2)c1 | / | -17.0 | -2.8 | / | /

Compound activity: PubChem, several laboratories
